GDH-TPI inh = GDH-TPI coupling enzyme inhibitors, primary screen, artefact control for M. tuberculosis FBA inhibitor project, biochemical, absorbance, full deck. AID 588335, 2011. 360,000 compounds, 1.2% hits. inhibition, % at 4.8 µM. GDH-TPI coupled enzyme counterscreen, NADH absorbance
Mtb FBA inh = Mtb FBA enzyme inhibitors, primary screen, biochemical, fluorescence, strain H37Rv | 360,000 compounds, 2.3% hits | purified M. tuberculosis FBA, fluorescence read-out | inhibition, % at 1 µM | Fructose-bisphosphate aldolase (Mycobacterium tuberculosis (strain ATCC 25618 / H37Rv)), … | AID 588726, 2011; in the data active = inhibition above about 27%
Mtb betalactam = beta-lactam sensitization of Mtb H37Rv, H37Rv | 330,000 compounds, 0.27% hits | inhibition, % at 25 µM | M. tuberculosis H37Rv growth with meropenem, percent inhibition; call rule not given here;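 note: growth measured after seven days incubation then overnight dye step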
RecA splice inh = Mtb RecA intein splicing inhibitors, primary screen, biochemical, fluorescence, HTS; Protein RecA (Mycobacterium tuberculosis (strain ATCC 25618 / H37Rv)), P9WHJ3; cell-free RecA intein splicing; inhibition, % (test concentration not listed); 290,000 compounds, 0.75% hits; AID 2221, 2009; in the data active = inhibition above about 30%
CCHF vOTU inh-1 = CCHFV vOTU protease inhibitors, primary screen, biochemical, Pep-AMC substrate, fluorescence; 370,000 compounds, 0.55% hits; inhibition, % at 11.5 µM; Crimean-Congo hemorrhagic fever virus L polyprotein viral ovarian tumor (vOTU) protease …
GFP chromo cs = counter-screen: blocks GFP chromophore formation, dose response, counter-screen, biochemical, fluorescence, homogeneous. shares compounds with RecA splice inh. cell-free GFP chromophore formation. EC50, µM. 2,100 compounds, 83% hits. AID 434968, 2010; call rule not given here
CCHF vOTU inh-2 = CCHFV vOTU protease inhibitors, confirmation, biochemical, Pep-AMC substrate, fluorescence; Recombinant CCHFV vOTU; 1,900 compounds, 17% hits; inhibition, % at 11.5 µM; shares compounds with CCHF vOTU inh-1
Hits are given with their value; n = inactive; x = no result given. Sampled rows, rich in hits. Any-hit rate of the full collection: about 4.2%. Cut-off read from the data, not from the text of the source, unless noted: active = inhibition above about 30%; inactive = the rest.

SMILES	GDH-TPI inh	Mtb FBA inh	Mtb betalactam	RecA splice inh	CCHF vOTU inh-1	GFP chromo cs	CCHF vOTU inh-2
CCCN1CCS(=O)(=O)N(Cc2cn(Cc3ccc(C)cc3)nn2)C(C(=O)OC)C1 (stereo not given)	x	x	x	x	n	x	x
COC(CNC(=O)c1ccc2c3c(onc13)-c1ccccc1C2=O)OC	n	n	n	53.1	78.1	20.1	47.8
O=C1/C(=N\S(=O)(=O)c2cccs2)C([n+]2ccccc2)=C([O-])c2ccccc21	n	n	n	41.3	48.6	17.1	89.4
O=C(Nc1ccc2c(c1)OCO2)OC1CCC12CCC(c1ccccc1)CC2 (stereo not given)	x	x	x	x	n	x	x
C=CCS(=O)(=O)N1CCCC(Cc2ccccc2C)(C(=O)OCC)C1 (stereo not given)	n	n	n	n	n	x	x
CCOc1cc(C2C(C#N)=C(N)Oc3n[nH]c(-c4ccncc4)c32)cc([N+](=O)[O-])c1O (stereo not given)	n	n	n	n	n	x	x
CC(C)(C)c1cc[n+](C2=C([O-])c3ccccc3C(=O)/C2=N\S(=O)(=O)c2cccs2)cc1	n	n	n	77.8	77.4	0.962	70.0
Cc1ccc(S(=O)(=O)N2CCC(C(=O)NCc3cccs3)CC2)cc1	x	x	x	x	n	x	x
CCn1nc(/C=C/c2ccccc2)nc2c(=O)n(C)c(=O)nc1-2	n	n	x	78.6	124.3	0.309	106.8
COc1cc(/C=C2\C(=O)N(c3ccc(S(N)(=O)=O)cc3)N=C2C)ccc1OC(=O)c1ccco1	n	n	n	92.6	47.6	19.6	n
O=C(O)c1cc2ccc(O)cc2oc1=O	n	x	x	x	n	x	x
CCn1c2ccccc2c2cc(NC(=O)CSc3nnc(-c4ccccc4)n3Cc3ccco3)ccc21	x	x	x	x	n	x	x
c1coc(-c2nnc(-c3ccco3)nn2)c1	n	n	n	58.3	45.0	9.08	52.6
COc1cccc(/C=C(/C#N)c2ccc(F)cc2)c1OCc1cccc(C(=O)O)c1	n	n	n	n	n	x	x
CCn1c(O)c(N=Nc2ccc(S(=O)(=O)N3CCOCC3)cc2)c(=O)n(CC)c1=S	n	n	n	n	n	x	x
C/C(=N\NC(=O)c1cc(-c2ccccc2)nc2ccccc12)c1ccc(Cl)cc1	x	x	x	x	n	x	x
COc1ccc(/C=N/Nc2cc(C)nc(NS(=O)(=O)c3ccc(C)cc3)n2)cc1	n	n	n	n	n	x	x
O=C1Cc2ccccc2C(=O)N1CCc1ccccc1	n	n	n	92.3	100.5	5.48	102.2
CCc1ccc(S(=O)(=O)/N=C2\C=C(Nc3cccc(C(=O)O)c3)C(=O)c3ccccc32)cc1	n	n	n	94.9	136.9	0.419	114.8
COC(=O)c1cc(C)nc2c1C(=O)C(=O)C=C2N1CCOCC1	n	n	n	95.9	107.2	0.968	109.3
O=C(O)CC1S/C(=N/N=C/c2ccc(-c3ccccc3[N+](=O)[O-])o2)NC1=O (stereo not given)	39.6	n	n	42.7	35.6	17.4	n
CCN(C(=O)[C@@H](C)[C@@H](O)c1ccc2ccccc2c1)c1ccccc1	x	x	x	x	n	x	x
COc1ccc(/C=N/NC(=O)c2nn(-c3ccc(Cl)cc3)c(=O)c3c(N)scc23)cc1	n	n	n	40.3	33.0	17.1	38.6
Cc1cc(C)c(S(=O)(=O)/N=C2\C=C(Nc3ccc(C(=O)O)cc3)C(=O)c3ccccc32)c(C)c1	n	n	n	95.8	124.7	0.871	111.1
Cc1nc2ccc(NC(=O)CCS(=O)(=O)c3ccccc3)cc2s1	n	n	n	n	n	x	x
C#CCOc1ccc(/C=C2/C(=O)N(c3cccc(C(=O)O)c3)N=C2C)cc1OC	n	n	n	71.5	34.6	3.37	n
COc1cc2ccccc2cc1C(=O)OCC(=O)N(C)c1c(N)n(Cc2ccccc2)c(=O)[nH]c1=O	n	n	n	n	n	x	x
COC(=O)c1cc(-c2ccc(C(C)=O)cc2)c(=O)n2c1CCC2	x	x	x	x	n	x	x

From PubChem BioAssay
